KB-3-1 cytotox – kills parental KB-3-1 adenocarcinoma cells | KB-3-1 viability, CellTiter-Glo ATP luminescence, 72 h | Potency, µM (highest dose often 46.1 µM), hits mostly cytotoxic | 1.4% of 400,000 active | AID 1347075; also: nearly all actives have a fitted effect of over 60% in size
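Cytotoxicity in the drug-sensitive parental line KB-3-1 was scored as loss of CellTiter-Glo luminescence following 72 h incubation with compound. Values come from curve fitting of normalized concentration-response data.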
SW480 rereplic – induces DNA re-replication in SW480 colon adenocarcinoma cells. 1.8% of 340,000 active. SW480 DNA re-replication, Hoechst DNA content imaging, 48 h. Potency, µM (series often up to 46.1 µM), most hits filed as activators; also: nearly all actives have a fitted effect of over 55% in size
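Treated cells incubate 48 hr (37 C, 5% CO2), are stained 40 min with Hoechst, and nuclear fluorescence is enumerated; a rise in nuclei with high DNA signal marks re-replication.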
hERG WT inh – inhibitors of human wildtype KCNH2 potassium channel; 0.37% of 340,000 active; activity change, % at 1.84 µM; U2OS, BacMam KCNH2, thallium flux FluxOr; stronger effect = lower value; Q12809;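 active = maximum activity change below -70%; inconclusive = maximum activity change between -70% and -50%; inactive = maximum activity change above -50%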
Target sequence (Q12809 whole entry, looked up): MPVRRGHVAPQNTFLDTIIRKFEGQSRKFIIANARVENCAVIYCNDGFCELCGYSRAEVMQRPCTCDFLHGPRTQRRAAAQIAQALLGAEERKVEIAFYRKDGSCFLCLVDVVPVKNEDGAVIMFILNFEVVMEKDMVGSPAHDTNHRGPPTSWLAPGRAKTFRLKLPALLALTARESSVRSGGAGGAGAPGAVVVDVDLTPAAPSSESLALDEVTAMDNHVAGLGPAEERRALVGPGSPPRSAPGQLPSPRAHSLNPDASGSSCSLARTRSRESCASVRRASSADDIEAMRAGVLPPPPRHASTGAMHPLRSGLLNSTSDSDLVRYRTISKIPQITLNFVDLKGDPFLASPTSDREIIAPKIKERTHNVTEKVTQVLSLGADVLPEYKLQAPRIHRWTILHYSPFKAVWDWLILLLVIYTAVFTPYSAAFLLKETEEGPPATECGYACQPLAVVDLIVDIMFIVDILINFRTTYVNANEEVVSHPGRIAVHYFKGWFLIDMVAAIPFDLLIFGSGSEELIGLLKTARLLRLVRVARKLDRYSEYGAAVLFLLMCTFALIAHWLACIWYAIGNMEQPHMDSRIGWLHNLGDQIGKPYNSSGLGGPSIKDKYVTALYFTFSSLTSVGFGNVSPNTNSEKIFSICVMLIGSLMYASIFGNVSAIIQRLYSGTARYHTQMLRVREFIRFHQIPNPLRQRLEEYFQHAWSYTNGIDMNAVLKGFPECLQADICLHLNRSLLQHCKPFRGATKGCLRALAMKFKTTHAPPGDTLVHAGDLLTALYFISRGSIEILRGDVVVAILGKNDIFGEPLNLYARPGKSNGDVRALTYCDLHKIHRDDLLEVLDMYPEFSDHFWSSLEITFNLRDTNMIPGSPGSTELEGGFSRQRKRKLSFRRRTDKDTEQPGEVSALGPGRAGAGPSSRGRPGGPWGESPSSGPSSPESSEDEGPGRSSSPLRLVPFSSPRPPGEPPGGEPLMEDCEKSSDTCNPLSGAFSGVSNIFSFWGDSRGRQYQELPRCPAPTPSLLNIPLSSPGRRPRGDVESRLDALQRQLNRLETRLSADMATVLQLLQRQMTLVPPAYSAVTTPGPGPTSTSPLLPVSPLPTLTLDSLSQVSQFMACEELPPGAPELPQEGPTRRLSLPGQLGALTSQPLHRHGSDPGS
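U2OS cells were transduced with wild-type KCNH2 virus (2.03 x 10^8 / mL) for 4 h at room temperature, then cultured overnight at 37 C. Thallium flux was read with FluxOr dye. Rate constants were normalized to DMSO controls.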
KB-V1 cytotox – KB-V1 MDR subline cytotoxicity | KB-V1 MDR cells viability, CellTiter-Glo, 72 h | Potency, µM (doses to about 46.1 µM), most hits filed as cytotoxic | 3.4% of 400,000 active | AID 1347076; also: nearly all actives have a fitted effect of over 60% in size
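Compound-treated KB-V1 multidrug-resistant cells, 72 h, 37 degrees C; viability by CellTiter-Glo. Fitted qHTS curves give the values.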
KCNH2 3.1 inh – blocks the human KCNH2 3.1 channel isoform; U2OS KCNH2 3.1, thallium flux FluxOr; stronger effect = lower value; activity change, % (tested at about 1.8 µM); 0.95% of 340,000 active;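 active = maximum activity change below -70%; inconclusive = maximum activity change from -70% to -50%; inactive = maximum activity change above -50%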;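 also: thallium influx rate constant from kinetic fluorescence after stimulation buffer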
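Steps: virus added to U2OS suspension (4 h, RT, dark); medium with 10% FBS added, cells plated, 37 C overnight; FluxOr/Red40 loading buffer 45 min RT; stimulation buffer, 2 min kinetic read; rate constant normalized.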
MCF10A rerep – inducers of DNA re-replication in MCF 10A breast cells | MCF 10A DNA re-replication, Hoechst nuclear intensity, 48 h | Potency, µM (highest dose often 46.1 µM), hits mostly activators | 2.9% of 350,000 active | AID 624296; also: nearly all actives have a fitted effect of over 50% in size
A number is an active result. Most compounds without a hit are left out; they make up all but 7.6% or so of the library. Unless noted, calls follow the shape of the dose curve; as a rule, active = well fitted curve in the direction sought with a large enough effect; inconclusive = small, poorly fitted or top-dose-only effect, or another doubt; inactive = no such curve, though single readings can be large; an effect the other way counts as inactive or inconclusive.

For CN(C)c1cc(O)c(C(=S)Nc2ccccc2)c(N(C)C)c1 the results were KB-3-1 cytotox inconclusive, SW480 rereplic inactive, hERG WT inh inactive, KB-V1 cytotox 16.4µM, KCNH2 3.1 inh inactive and MCF10A rerep inconclusive.
COc1ccc(N2CCC(CNC(=O)Nc3ccc(Cl)cc3)C2)cc1 (centres undefined) was read as KB-3-1 cytotox inactive, SW480 rereplic inactive, hERG WT inh inactive, KB-V1 cytotox inconclusive, KCNH2 3.1 inh inactive and MCF10A rerep inactive.
`COc1ccc(C(CNC(=O)CN2C(=O)NC(C)(c3ccc4ccccc4c3)C2=O)N2CCCC2)cc1` (centres undefined) gave KB-3-1 cytotox inactive, SW480 rereplic inactive, hERG WT inh inactive, KB-V1 cytotox inactive, KCNH2 3.1 inh inactive and MCF10A rerep inactive.
Screening O=C(COc1ccc(Cl)cc1Cl)N1CCCN(C(=O)COc2ccc(Cl)cc2Cl)CC1 returned KB-3-1 cytotox inconclusive, SW480 rereplic inconclusive, hERG WT inh inactive, KB-V1 cytotox 8.2µM, KCNH2 3.1 inh inactive and MCF10A rerep inconclusive.
For CCCSc1nnc(NC(=O)CCc2ccccc2)s1 the results were KB-3-1 cytotox inactive, SW480 rereplic inactive, KB-V1 cytotox inactive, KCNH2 3.1 inh inactive and MCF10A rerep inactive.
For COc1ccccc1C(=O)NCCC(=O)NCCCSc1ccccc1 the results were KB-3-1 cytotox inactive, SW480 rereplic inactive, hERG WT inh inactive, KB-V1 cytotox 21µM, KCNH2 3.1 inh inactive and MCF10A rerep inactive.
For COc1ccc(N(C(=O)c2ccncc2)S(=O)(=O)c2ccc(Cl)cc2)cc1 the results were KB-3-1 cytotox inactive, SW480 rereplic inactive, hERG WT inh inactive, KB-V1 cytotox inactive, KCNH2 3.1 inh inactive and MCF10A rerep inactive.
Screening CC(=O)Nc1ccc(OCC(O)CN2CCN(c3cc(Cl)ccc3C)CC2)cc1 (centres undefined) returned KB-3-1 cytotox inconclusive, SW480 rereplic inactive, hERG WT inh inactive, KB-V1 cytotox 4.11µM, KCNH2 3.1 inh inactive and MCF10A rerep inconclusive.
Screening O=C(NCC1CC1)Nc1ccc(Cl)cc1 returned KB-3-1 cytotox inactive, SW480 rereplic inactive, hERG WT inh inactive, KB-V1 cytotox inactive, KCNH2 3.1 inh inactive and MCF10A rerep inactive.
`COc1ccc(CCNC(=O)c2cc(C)oc2C)cc1` gave KB-3-1 cytotox inactive, SW480 rereplic inactive, hERG WT inh inactive, KB-V1 cytotox inactive, KCNH2 3.1 inh inactive and MCF10A rerep inactive.
Screening CN1CCN(C(=O)CCN2C(=O)/C(=C/c3ccccc3Cl)SC2=S)CC1 returned KB-3-1 cytotox inconclusive, SW480 rereplic inconclusive, hERG WT inh inactive, KB-V1 cytotox inconclusive, KCNH2 3.1 inh inactive and MCF10A rerep 5.8µM.
For COc1ccc(N2CCN(C(=O)c3ccc(-c4nc(COc5ccccc5)c(C)o4)cc3)CC2)cc1 the results were KB-3-1 cytotox inactive and KB-V1 cytotox inactive.
For CCOC(=O)[C@@H]1[C@H]2COc3ccccc3[C@@H]2N2C(=O)N(c3ccc(C)cc3)C(=O)[C@]12C the results were KB-3-1 cytotox inactive, SW480 rereplic inactive, hERG WT inh inactive, KB-V1 cytotox inactive, KCNH2 3.1 inh inactive and MCF10A rerep inactive.
Screening CC(C)(C)c1ccc(NC(=O)c2cc(C3CCCN(S(=O)(=O)c4cccc5cccnc45)C3)on2)cc1 (centres undefined) returned KB-3-1 cytotox inconclusive and KB-V1 cytotox 23µM.
`Cc1ccc(CCNC(=O)C(CC(C)C)NS(=O)(=O)c2ccc3c(c2)oc(=O)n3C)cc1` (centres undefined) gave KB-3-1 cytotox inactive and KB-V1 cytotox inactive.
COc1cc(/C=N/OCC(=O)Nc2ccc(OC(F)F)cc2)ccc1OCc1ccccc1 was read as KB-3-1 cytotox 23µM, SW480 rereplic inconclusive, hERG WT inh inactive, KB-V1 cytotox 8.2µM, KCNH2 3.1 inh inactive and MCF10A rerep inconclusive.
`O=C(COc1ccc(Cl)cc1Cl)N/N=C/c1ccc(OC2OC(CO)C(O)C(O)C2O)cc1` (centres undefined) gave KB-3-1 cytotox inactive, SW480 rereplic inactive, hERG WT inh -151, KB-V1 cytotox inactive, KCNH2 3.1 inh -157 and MCF10A rerep inactive.
Screening O=C(N/N=C/c1ccco1)c1cc2ccccc2o1 returned KB-3-1 cytotox inactive, SW480 rereplic inactive, hERG WT inh inactive, KB-V1 cytotox inactive, KCNH2 3.1 inh inactive and MCF10A rerep inconclusive.
For O=C(Cc1cccs1)N/N=C/C(Br)=C/c1ccccc1 the results were KB-3-1 cytotox inactive, SW480 rereplic inactive, hERG WT inh inactive, KB-V1 cytotox inactive, KCNH2 3.1 inh inactive and MCF10A rerep 18.4µM.
Screening COc1ccc(OC)c(NS(=O)(=O)c2ccc(SC)cc2)c1 returned KB-3-1 cytotox 7.31µM, SW480 rereplic 13µM, hERG WT inh inactive, KB-V1 cytotox 4.11µM, KCNH2 3.1 inh inactive and MCF10A rerep 13µM.
CC(C)(C)c1ccc(C(=O)N2CCN(c3ccc(N4CCOCC4)nn3)CC2)cc1 was read as KB-3-1 cytotox inactive, SW480 rereplic inactive, hERG WT inh inactive, KB-V1 cytotox inconclusive, KCNH2 3.1 inh inactive and MCF10A rerep inactive.
CCC[C@H]1NC(=O)[C@H](C)N(C)C(=O)C(C)(C)C(=O)C(C)NC(=O)[C@H](Cc2ccc(OC)cc2)N(C)C(=O)[C@H](C(C)C)N(C)C(=O)CNC(=O)[C@H](CC(C)C)N(C)C(=O)CNC(=O)[C@H]([C@@H](C)CC)OC(=O)[C@H]1C (some centres undefined) was read as KB-3-1 cytotox inactive, SW480 rereplic inconclusive, hERG WT inh inactive, KB-V1 cytotox inactive, KCNH2 3.1 inh inactive and MCF10A rerep 1.5µM.
For Brc1cnc2nc(SCc3nc4ccccc4[nH]3)[nH]c2c1 the results were KB-3-1 cytotox inactive, SW480 rereplic inactive, hERG WT inh inactive, KB-V1 cytotox inactive, KCNH2 3.1 inh inactive and MCF10A rerep inactive.
For CC1(C(=O)Nc2ccccc2)Cc2c(-c3cccc(C(N)=O)c3)ccnc2O1 (centres undefined) the results were KB-3-1 cytotox inactive and KB-V1 cytotox inactive.
COC(=O)C1C(O)=C(C(C)=Nc2cccc3ccccc23)C(=O)CC1(C)C (centres undefined) was read as KB-3-1 cytotox inactive, SW480 rereplic 5.8µM, hERG WT inh inactive, KB-V1 cytotox inactive, KCNH2 3.1 inh inactive and MCF10A rerep inactive.
For O=C(NNC(=O)C12CC3CC(CC(Cl)(C3)C1)C2)c1ccncc1 the results were KB-3-1 cytotox inactive, SW480 rereplic inactive, hERG WT inh inactive, KB-V1 cytotox inactive, KCNH2 3.1 inh inactive and MCF10A rerep inactive.
Screening Cc1cc(C)n2nc(SCC(=O)NC(=O)c3ccc(OC(F)F)cc3)nc2n1 returned KB-3-1 cytotox inactive, SW480 rereplic inactive, hERG WT inh inactive, KB-V1 cytotox inactive, KCNH2 3.1 inh inactive and MCF10A rerep inactive.
`CCOC(=O)C1=CCN(S(=O)(=O)c2ccc(F)cc2)C1c1cccc(Cl)c1` (centres undefined) gave KB-3-1 cytotox inconclusive and KB-V1 cytotox 8.2µM.
